# Source: PubChem BioAssay (NCI)
# This is part of a sample that, as a whole, favours compounds with a hit. Of some 79,000 tested, about 15% had one in any assay. Unmarked numbers belong to inactive results. The source made the active and inactive calls. Cut-off read from the data, not from the text of the source: active = growth inhibition above about 70%; inactive = the rest.
# Assay: NCI Yeast Anticancer Drug Screen. Data for the rad14 strain (AID 159);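 note: 0% = growth of vehicle-treated control cultures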
# Settings: S. cerevisiae rad14 strain growth inhibition; at 33.0 µM; hits give high values
# Method in brief: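 Test compounds were applied to a repair-deficient yeast strain. Its growth was then compared with that of cultures given vehicle alone, and inhibition was expressed relative to those controls.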
row,SMILES,growth inhibition
1,COc1ccc(/C=C2\CCc3ccccc3C2=O)cc1OC,19%
2,O=Cc1ccccc1B(O)O,99% (active)
3,O=C(O)[C@H]1[C@@H](C2CCCCC2)O[C@@H](C2CCCCC2)O[C@H]1C(F)(F)F,0%
4,CN(NC(=O)/C(=C/C=C/c1ccccc1)NC(=O)c1ccccc1)C1=C(Cl)C(=O)[N+](c2ccccc2)=CC1,13%
5,CCCCOc1ccc(Nc2c3ccccc3nc3ccccc23)cc1,97% (active)
6,N#C/C(=C1C=C/C(=N\O)C(Cl)=C\1)c1ccccc1,17%
7,COc1ccc(C(=O)OCCc2ccccc2)cc1,3%
8,Cc1c2ccncc2c(C)c2c1oc1ccccc12,93% (active)
9,CCCC#CCOC(=O)c1cc([N+](=O)[O-])cc([N+](=O)[O-])c1,99% (active)
10,Nc1nc(Nc2ccccc2)nc(Nc2ccccc2)n1,36%
11,COc1ccc(/C=C2\S/C(=N/Nc3nc(-c4ccccc4)cs3)NC2=O)cc1OC,93% (active)
12,CC(O)CN1C(=O)c2cccc3cc([N+](=O)[O-])cc(c23)C1=O (stereo not given),19%
13,COC1=C(N=[N+]=[N-])C(=O)c2ncccc2C1=O,91% (active)
14,CCN(CC)c1ccc(N=Nc2cc(S(=O)(=O)O)ccc2O)c(O)c1,1%
15,O=C1C(C(O)(C(F)(F)F)C(F)(F)F)CCC1C(O)(C(F)(F)F)C(F)(F)F (stereo not given),28%
16,CN(C)CCNC(=O)c1cccc2nc3c(ccc4ccccc43)nc12,50%
17,O=S(=O)(CCC[C@H]1[C@@H](CCOCc2ccccc2)C2CCCN1O2)c1ccccc1 (stereo not given in full),10%
18,CCC(C)/C(C)=N/NC(N)=O (stereo not given),0%
19,CC1=Cc2ccc(C)cc2C(=O)C1=O,99% (active)
20,C=Cc1c(C)c(O)cc2c1-c1ccc(O)c(C)c1CC2,97% (active)
21,NCC(O)CSCc1ccc(Cl)cc1 (stereo not given),7%
22,C[n+]1c(-c2ccc(NC(=O)c3ccc(C(=O)Nc4ccc(-c5cn6ccccc6[n+]5C)cc4)cc3)cc2)cn2ccccc21,84% (active)
23,CNC(=O)OCc1c(COC(=O)NC)c(C)n(-c2ccc(Cl)c(Cl)c2)c1C,98% (active)
24,[O-]c1c2cc(-[n+]3c(-c4ccccc4)cc(-c4ccccc4)cc3-c3ccccc3)cc1COCCOCCOCCOCCOC2,9%
25,C[Si](C)(C)Cc1ccccc1C(=O)O,32%

# Same assay, conditions: S. cerevisiae rad14 strain growth inhibition; at 100.0 µM; hits give high values
row,SMILES,growth inhibition
1,COc1ccc(/C=C2\CCc3ccccc3C2=O)cc1OC,80% (active)
2,O=Cc1ccccc1B(O)O,99% (active)
3,O=C(O)[C@H]1[C@@H](C2CCCCC2)O[C@@H](C2CCCCC2)O[C@H]1C(F)(F)F,-1%
4,CN(NC(=O)/C(=C/C=C/c1ccccc1)NC(=O)c1ccccc1)C1=C(Cl)C(=O)[N+](c2ccccc2)=CC1,29%
5,CCCCOc1ccc(Nc2c3ccccc3nc3ccccc23)cc1,61%
6,N#C/C(=C1C=C/C(=N\O)C(Cl)=C\1)c1ccccc1,26%
7,COc1ccc(C(=O)OCCc2ccccc2)cc1,4%
8,Cc1c2ccncc2c(C)c2c1oc1ccccc12,98% (active)
9,CCCC#CCOC(=O)c1cc([N+](=O)[O-])cc([N+](=O)[O-])c1,99% (active)
10,Nc1nc(Nc2ccccc2)nc(Nc2ccccc2)n1,95% (active)
11,COc1ccc(/C=C2\S/C(=N/Nc3nc(-c4ccccc4)cs3)NC2=O)cc1OC,92% (active)
12,CC(O)CN1C(=O)c2cccc3cc([N+](=O)[O-])cc(c23)C1=O (stereo not given),21%
13,COC1=C(N=[N+]=[N-])C(=O)c2ncccc2C1=O,96% (active)
14,CCN(CC)c1ccc(N=Nc2cc(S(=O)(=O)O)ccc2O)c(O)c1,5%
15,O=C1C(C(O)(C(F)(F)F)C(F)(F)F)CCC1C(O)(C(F)(F)F)C(F)(F)F (stereo not given),49%
16,CN(C)CCNC(=O)c1cccc2nc3c(ccc4ccccc43)nc12,99% (active)
17,O=S(=O)(CCC[C@H]1[C@@H](CCOCc2ccccc2)C2CCCN1O2)c1ccccc1 (stereo not given in full),25%
18,CCC(C)/C(C)=N/NC(N)=O (stereo not given),0%
19,CC1=Cc2ccc(C)cc2C(=O)C1=O,99% (active)
20,C=Cc1c(C)c(O)cc2c1-c1ccc(O)c(C)c1CC2,98% (active)
21,NCC(O)CSCc1ccc(Cl)cc1 (stereo not given),34%
22,C[n+]1c(-c2ccc(NC(=O)c3ccc(C(=O)Nc4ccc(-c5cn6ccccc6[n+]5C)cc4)cc3)cc2)cn2ccccc21,96% (active)
23,CNC(=O)OCc1c(COC(=O)NC)c(C)n(-c2ccc(Cl)c(Cl)c2)c1C,98% (active)
24,[O-]c1c2cc(-[n+]3c(-c4ccccc4)cc(-c4ccccc4)cc3-c3ccccc3)cc1COCCOCCOCCOCCOC2,81% (active)
25,C[Si](C)(C)Cc1ccccc1C(=O)O,99% (active)
